Among the test systems are NCI-H23 lung; NCI-H226 lung; HOP-62 NSCLC; NCI-H460 lung; HOP-92 NSCLC; NCI-H522 lung; A549/ATCC NSCLC; 786-0 renal; COLO 205 colon; DU-145 prostate; K-562 leukemia; MALME-3M melanoma; MDA-MB-231 breast; RXF 393 renal; SF-268 CNS; SF-295 CNS; SF-539 CNS; UACC-257 melanoma; M14 melanoma; NCI-H322M lung.
Holding throughout (test): NCI-60 one-dose screen, 48 h (100 = growth as untreated, 0 = no growth, -100 = all killed)
Common to all, as to settings: 10 µM unless noted

SMILES strings stand for the structures. This is part of a sample that, as a whole, favours compounds with a hit. Of some 83,000 tested, about 20% had one in any assay.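 Assay: single dose, 48 h. Readout: percent growth (0 = no net growth; negative = cell death). Active: <10.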 A number with no mark means an inactive call. The source made the active and inactive calls.

On to `CC(C)CC1NC(C)(C)CO1` (centres undefined), for which the growth in the experiment on NCI-H23 lung was 105%; in the experiment with NCI-H226 lung, 107%; in the experiment with HOP-62 NSCLC it was 95.9%; in the experiment with NCI-H460 lung it was 107%; in the experiment with HOP-92 NSCLC it was 98%; in the experiment on NCI-H522 lung, 89.8%. The growth is 103% in the experiment with A549/ATCC NSCLC; 109% with 786-0 renal; 108% in the experiment on COLO 205 colon; 117% in the experiment on DU-145 prostate; 125% in the experiment on K-562 leukemia; 124% in the experiment with MALME-3M melanoma. In addition, the growth is 106% in the experiment with MDA-MB-231 breast; 109% in the experiment on RXF 393 renal; 102% with SF-268 CNS; 131% with SF-295 CNS; 126% in the experiment with SF-539 CNS; 112% in the experiment on UACC-257 melanoma. Besides, the growth in the experiment with M14 melanoma was 110%.
As for `CCN1CCN(c2nc(NNC(=O)c3ccccc3)nc(N3CCN(C(c4ccccc4)c4ccccc4)CC3)n2)CC1`, the growth with NCI-H23 lung is 67.5%; with NCI-H226 lung, 73%; in the experiment on HOP-62 NSCLC, 79.7%; in the experiment on NCI-H460 lung, 3.33% (active); in the experiment with HOP-92 NSCLC, 59.3%; with A549/ATCC NSCLC it was 54.2%. Further, the growth in the experiment with 786-0 renal was 66.4%; in the experiment with COLO 205 colon it was -57% (active); in the experiment with DU-145 prostate, 71.9%; in the experiment with K-562 leukemia it was 9.4% (active); in the experiment on MALME-3M melanoma, 4.38% (active); in the experiment on MDA-MB-231 breast it was 71.7%. Further, the growth is 59.7% in the experiment with RXF 393 renal; 76.9% with SF-268 CNS; 79.3% in the experiment on SF-295 CNS; 73.1% in the experiment with SF-539 CNS; 13.9% in the experiment on UACC-257 melanoma; 0.297% (active) in the experiment on M14 melanoma.
For the compound `COc1ccc(NC(=O)c2cc(OC)c(OC)c(OC)c2)cc1O`, the growth in the experiment on NCI-H23 lung was 52.2%; in the experiment on NCI-H226 lung it was 99.9%; in the experiment with HOP-62 NSCLC, 35.1%; with NCI-H460 lung, 17.2%; with HOP-92 NSCLC, 37.4%; in the experiment on NCI-H522 lung, -41% (active). Also, the growth in the experiment on A549/ATCC NSCLC was 48.6%; in the experiment on 786-0 renal, 38.5%; in the experiment with COLO 205 colon, 40.4%; in the experiment on DU-145 prostate, 36.6%; in the experiment on K-562 leukemia, 27.7%; with MALME-3M melanoma, 46.5%. The growth in the experiment on MDA-MB-231 breast was 58.5%; in the experiment with RXF 393 renal it was 46.4%; with SF-268 CNS it was 44.1%; with SF-295 CNS it was 35.5%; in the experiment on SF-539 CNS it was 21.5%; with UACC-257 melanoma it was 58.2%. For the same compound, the growth in the experiment with M14 melanoma was 36%.
For `O=c1[nH]c(Nc2ccc(S(=O)(=O)O)cc2)nc2nc(Nc3ccc(NC(=S)Nc4ccccc4)cc3)nc(-c3ccc(O)cc3O)c12`, the growth with NCI-H23 lung was 102%; with NCI-H226 lung, 88.6%; with HOP-62 NSCLC, 109%; in the experiment with NCI-H460 lung, 105%; in the experiment with HOP-92 NSCLC, 102%; with NCI-H522 lung, 91.9%. Besides, the growth is 110% in the experiment with A549/ATCC NSCLC; 104% in the experiment with 786-0 renal; 119% in the experiment with COLO 205 colon; 133% in the experiment on DU-145 prostate; 101% with K-562 leukemia; 98.8% in the experiment on MALME-3M melanoma. Moreover, the growth was 90.5% with MDA-MB-231 breast; 115% in the experiment on RXF 393 renal; 104% with SF-268 CNS; 121% in the experiment with SF-295 CNS; 189% with SF-539 CNS; 139% with UACC-257 melanoma.
As to `Clc1cc2c(nn1)Nc1ccccc1S2`, the growth in the experiment on NCI-H23 lung is 94.7%; in the experiment on NCI-H226 lung, 104%; in the experiment on HOP-62 NSCLC, 97.5%; with HOP-92 NSCLC, 83.6%; in the experiment with A549/ATCC NSCLC, 91.7%; in the experiment with 786-0 renal, 99.3%. For the same compound, the growth with COLO 205 colon is 116%; with DU-145 prostate, 109%; in the experiment on K-562 leukemia it was 98.2%; with MALME-3M melanoma it was 103%; in the experiment with MDA-MB-231 breast it was 114%; in the experiment with SF-268 CNS it was 102%. In addition, the growth was 108% in the experiment with SF-295 CNS, 89% in the experiment with SF-539 CNS, 73.5% in the experiment on UACC-257 melanoma and 107% in the experiment on M14 melanoma.
Consider `O=[N+]([O-])c1cc(Cl)c2[nH]c3c(Cl)cc([N+](=O)[O-])cc3c2c1`, for which the growth was -0.747% (active) in the experiment with NCI-H226 lung; -0.868% (active) with NCI-H322M lung; 15.3% in the experiment with HOP-62 NSCLC; -15.8% (active) in the experiment on NCI-H460 lung; -14.3% (active) in the experiment with HOP-92 NSCLC; -44% (active) in the experiment on NCI-H522 lung. For the same compound, the growth was -42% (active) in the experiment with A549/ATCC NSCLC; 8.87% (active) in the experiment with 786-0 renal; -73.6% (active) in the experiment on COLO 205 colon; 22.9% in the experiment on DU-145 prostate; 3.44% (active) in the experiment with K-562 leukemia; -16.5% (active) with MALME-3M melanoma. In addition, the growth in the experiment on MDA-MB-231 breast was -30.3% (active); with RXF 393 renal, 12.4%; in the experiment with SF-268 CNS, 12.9%; in the experiment on SF-295 CNS it was -35.5% (active); with SF-539 CNS it was 23.8%; in the experiment with UACC-257 melanoma it was -52.2% (active). The growth with M14 melanoma was 16.3%.
For the compound `O=[N+]([O-])c1ccc(OCCCOc2ccccc2)cc1`, the growth in the experiment on NCI-H23 lung was 102%; in the experiment on NCI-H226 lung it was 113%; in the experiment with HOP-62 NSCLC, 96.9%; in the experiment on NCI-H460 lung it was 108%; in the experiment with NCI-H522 lung, 86.3%; in the experiment with A549/ATCC NSCLC it was 92.4%. Further, the growth in the experiment with 786-0 renal is 98.7%; with COLO 205 colon, 118%; in the experiment with DU-145 prostate, 108%; in the experiment with K-562 leukemia, 99%; with MALME-3M melanoma, 110%; in the experiment on MDA-MB-231 breast, 104%. The growth is 116% with RXF 393 renal; 106% with SF-268 CNS; 110% in the experiment on SF-539 CNS; 100% with UACC-257 melanoma; 114% in the experiment on M14 melanoma.
In the case of `OCCCCCCNc1ncnc2cc(Cl)ccc12`, the growth with NCI-H23 lung was 95%; with NCI-H226 lung, 84.1%; with HOP-62 NSCLC it was 88.5%; in the experiment on NCI-H460 lung, 94.2%; in the experiment with HOP-92 NSCLC, 74.6%; in the experiment with NCI-H522 lung it was 87.8%. The growth with A549/ATCC NSCLC was 95.6%; in the experiment with 786-0 renal, 100%; with COLO 205 colon, 103%; with DU-145 prostate, 104%; in the experiment on K-562 leukemia it was 84.6%; in the experiment on MALME-3M melanoma, 100%. The growth in the experiment with MDA-MB-231 breast was 99.7%; in the experiment on RXF 393 renal, 116%; in the experiment with SF-268 CNS, 97.2%; with SF-295 CNS, 99%; with SF-539 CNS, 92.8%; with UACC-257 melanoma, 90.7%. Besides, the growth in the experiment on M14 melanoma was 96.3%.
With `O=Nc1c(-c2cccc([N+](=O)[O-])c2)nc2ncccn12`, the growth in the experiment with NCI-H23 lung was 83.4%; in the experiment with NCI-H226 lung, 102%; with HOP-62 NSCLC it was 100%; in the experiment on NCI-H460 lung it was 101%; in the experiment on HOP-92 NSCLC, 87.4%; in the experiment on NCI-H522 lung, 67.1%. Besides, the growth was 97.7% in the experiment with A549/ATCC NSCLC; 93.9% with 786-0 renal; 65.1% in the experiment on COLO 205 colon; 73.5% in the experiment on DU-145 prostate; 10.5% in the experiment with K-562 leukemia; 85.2% with MALME-3M melanoma. Also, the growth was 111% with MDA-MB-231 breast; -3.85% (active) in the experiment with RXF 393 renal; 92.2% with SF-268 CNS; 107% with SF-295 CNS; 91% in the experiment on SF-539 CNS; 79.3% in the experiment with UACC-257 melanoma. In addition, the growth in the experiment with M14 melanoma is 76.9%.
